Test results from PubChem BioAssay AID1159580 (chemical genetic matrix, 2015).
Where “and” joins values, the source holds several entries; their conditions need not be identical. Equal values may be shown once. The whole screen tested about 5,500 compounds, of which about 2,000 (36%) were called active. Another 18% or so got no clear call; they are omitted. No stated cut-off is given here; in the data, active means normalized growth mostly below about 0.91 (no sharp cut-off); inconclusive means no clear call, values can overlap the other calls; inactive means mostly above about 0.92. This is one part of the list.

Assay: chemical genetic growth profiling, strain panel (AID 1159580);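 further: tested at 20 µM; growth read once vehicle control cultures reached saturation at 30 °C; 1 = growth at the plate median or of vehicle wells; lower values mean less growth of the strain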
Conditions: S. cerevisiae deletion strains, growth OD

Measured: normalized growth

CC(=O)OCC(=O)[C@@]1(O)[C@H](C)CC2C3CCC4=CC(=O)C=C[C@]4(C)[C@@]3(F)[C@@H](O)C[C@@]21C (some centres undefined)
inactive: locus YAL013W, strain DEP1, active compounds read low 1.01 | locus YAL021C, strain ccr4, active compounds read low 0.959 | locus YAL026C, strain drs2, active compounds read low 1 | locus YAL030W, strain snc1, active compounds read low 0.969 | locus YBL061C, strain skt5, active compounds read low 0.985 | locus YBR009C, strain hhf1, active compounds read low 0.983 | locus YBR021W, strain FUR4, active compounds read low 0.995 | locus YBR023C, strain chs3, active compounds read low 0.978 | locus YBR171W, strain sec66, active compounds read low 0.957 | locus YBR229C, strain ROT2, active compounds read low 1.01 | locus YBR231C, strain swc5, active compounds read low 0.962 | locus YBR279W, strain paf1, active compounds read low 0.991 | locus YCL011C, strain gbp2, active compounds read low 0.988 | locus YCL016C, strain dcc1, active compounds read low 1.01 | locus YCL029C, strain bik1, active compounds read low 1 | locus YCL061C, strain MRC1, active compounds read low 0.98 | locus YCL069W, strain vba3, active compounds read low 0.987 | locus YCR088W, strain abp1, active compounds read low 0.984 | locus YDL005C, strain med2, active compounds read low 0.964 | locus YDL035C, strain GPR1, active compounds read low 1.03 | locus YDL040C, strain nat1, active compounds read low 0.961 | locus YDL074C, strain BRE1, active compounds read low 1.01 | locus YDL101C, strain DUN1, active compounds read low 0.999 | locus YDL134C, strain PPH21, active compounds read low 1.02 | locus YDL185W, strain tfp1, active compounds read low 1.01 | locus YDL192W, strain arf1, active compounds read low 0.998 | locus YDR001C, strain nth1, active compounds read low 0.951 | locus YDR069C, strain doa4, active compounds read low 0.948 | locus YDR101C, strain arx1, active compounds read low 1.02 | locus YDR137W, strain rgp1, active compounds read low 0.997 | locus YDR150W, strain NUM1, active compounds read low 1.01 | locus YDR159W, strain sac3, active compounds read low 0.962 | locus YDR162C, strain NBP2, active compounds read low 1.02 | locus YDR195W, strain ref2 0.933 | locus YDR297W, strain sur2, active compounds read low 0.988 | locus YDR318W, strain mcm21, active compounds read low 0.999 | locus YDR334W, strain swr1, active compounds read low 0.948 | locus YDR335W, strain msn5, active compounds read low 0.966 | locus YDR388W, active compounds read low 0.997 | locus YDR392W, strain spt3, active compounds read low 1.07 | locus YDR502C, strain sam2, active compounds read low 0.998 | locus YEL003W, strain gim4, active compounds read low 0.981 | locus YEL037C, strain rad23, active compounds read low 0.98 | locus YEL061C, strain CIN8 (second series), active compounds read low 0.975 | locus YEL061C, strain CIN8, active compounds read low 1.01 | locus YER015W, strain faa2, active compounds read low 0.985 | locus YER016W, strain bim1, active compounds read low 1.04 | locus YER110C, active compounds read low 0.995 | locus YER111C, strain swi4, active compounds read low 0.986 | locus YER155C, strain BEM2 (second series), active compounds read low 0.967 | locus YER155C, strain BEM2, active compounds read low 0.999 | locus YER167W, strain BCK2, active compounds read low 1.01 | locus YFR010W, strain ubp6, active compounds read low 0.958 | locus YGL078C, strain dbp3, active compounds read low 0.997 | locus YGL086W, strain mad1, active compounds read low 1 | locus YGL167C, strain pmr1, active compounds read low 0.954 | locus YGL173C, strain kem1, active compounds read low 0.961 | locus YGL227W, strain vid30, active compounds read low 0.974 | locus YGL240W, strain doc1, active compounds read low 0.949 | locus YGL248W, strain PDE1, active compounds read low 1 | locus YGL253W, strain hxk2, active compounds read low 0.984 | locus YGR078C, strain PAC10, active compounds read low 1.01 | locus YGR135W, strain pre9, active compounds read low 0.993 | locus YGR252W, strain gcn5, active compounds read low 0.955 | locus YHR013C, strain ard1, active compounds read low 0.998 | locus YHR027C, strain rpn1, active compounds read low 0.982 | locus YHR030C, strain SLT2, active compounds read low 1.01 | locus YHR079C, strain IRE1 (second series), active compounds read low 0.996 | locus YHR079C, strain IRE1, active compounds read low 1.01 | locus YHR094C, strain hxt1, active compounds read low 0.995 | locus YHR129C, strain ARP1, active compounds read low 1.01 | locus YHR142W, strain chs7, active compounds read low 0.961 | locus YHR200W, strain rpn10, active compounds read low 0.995 | locus YIL066C, strain RNR3, active compounds read low 1.02 | locus YIL073C, strain SPO22, active compounds read low 0.99 | locus YIL125W, strain kgd1, active compounds read low 0.997 | locus YIR030C, strain dcg1, active compounds read low 1 | locus YJL092W, strain hpr5, active compounds read low 0.977 | locus YJL095W, strain BCK1 (second series), active compounds read low 0.968 | locus YJL095W, strain BCK1, active compounds read low 1.02 and 1.01 | locus YJL115W, strain asf1, active compounds read low 0.951 | locus YJL129C, strain trk1, active compounds read low 0.956 | locus YJL134W, strain LCB3, active compounds read low 1.01 | locus YJL154C, strain vps35, active compounds read low 0.964 | locus YJL164C, strain tpk1, active compounds read low 1 | locus YJL166W, strain qcr8, active compounds read low 0.915 | locus YJL168C, strain set2, active compounds read low 1.01 | locus YJL187C, strain SWE1 (second series), active compounds read low 1.01 | locus YJR043C, strain POL32, active compounds read low 1 | locus YJR066W, strain TOR1, active compounds read low 0.988 | locus YKL009W, strain mrt4, active compounds read low 1 | locus YKL068W, active compounds read low 0.998 | locus YKL085W, strain MDH1 (second series), active compounds read low 1.03 | locus YKL085W, strain MDH1, active compounds read low 1.03 | locus YKL160W, strain elf1, active compounds read low 0.971 | locus YKL190W, strain CNB1, active compounds read low 1.01 | locus YKR001C, strain vps1, active compounds read low 0.988 | locus YKR026C, strain gcn3, active compounds read low 0.964 | locus YKR091W, strain srl3, active compounds read low 0.97 | locus YLL001W, strain dnm1, active compounds read low 0.926 | locus YLL026W, active compounds read low 0.991 | locus YLL041C, strain sdh2, active compounds read low 0.955 | locus YLR027C, strain aat2, active compounds read low 0.979 | locus YLR039C, strain RIC1, active compounds read low 1.02 | locus YLR058C, strain SHM2, active compounds read low 1.01 | locus YLR102C, strain apc9, active compounds read low 0.993 | locus YLR113W, strain HOG1, active compounds read low 1.02 | locus YLR221C, strain rsa3, active compounds read low 1.02 | locus YLR258W, strain gsy2, active compounds read low 0.992 | locus YLR262C, strain YPT6 (second series), active compounds read low 0.92 | locus YLR262C, strain YPT6, active compounds read low 1.02 | locus YLR268W, strain sec22, active compounds read low 1.01 | locus YLR320W, strain mms22, active compounds read low 1.02 | locus YLR330W, strain CHS5, active compounds read low 1.01 | locus YLR342W, strain FKS1 (second series), active compounds read low 1.04 | locus YLR342W, strain FKS1, active compounds read low 0.969 | locus YLR357W, strain rsc2, active compounds read low 0.982 | locus YLR370C, strain arc18, active compounds read low 0.98 | locus YLR371W, strain rom2, active compounds read low 0.997 | locus YLR384C, strain iki3, active compounds read low 0.965 | locus YLR418C, strain cdc73, active compounds read low 0.954 | locus YML016C, strain PPZ1, active compounds read low 1.01 | locus YML032C, strain rad52, active compounds read low 0.997 | locus YML120C, strain ndi1, active compounds read low 0.973 | locus YML124C, strain tub3, active compounds read low 1.03 | locus YMR058W, strain fet3, active compounds read low 0.97 | locus YMR078C, strain ctf18, active compounds read low 0.998 | locus YMR125W, strain sto1, active compounds read low 0.963 | locus YMR129W, active compounds read low 0.988 | locus YMR205C, strain PFK2, active compounds read low 0.958 | locus YMR223W, strain ubp8, active compounds read low 0.999 | locus YMR231W, strain pep5, active compounds read low 0.965 | locus YMR307W, strain GAS1, active compounds read low 0.959 | locus YNL067W, strain RPL9B, active compounds read low 1.01 | locus YNL071W, strain lat1, active compounds read low 0.992 | locus YNL183C, strain NPR1, active compounds read low 0.974 | locus YNL209W, strain ssb2, active compounds read low 0.993 | locus YNL233W, strain BNI4, active compounds read low 1.01 | locus YNL248C, strain rpa49, active compounds read low 1.01 | locus YNL250W, strain rad50, active compounds read low 0.975 | locus YNL271C, strain bni1, active compounds read low 1 | locus YNL298W, strain CLA4, active compounds read low 0.989 | locus YNL307C, strain MCK1, active compounds read low 0.998 | locus YNL322C, strain KRE1 (second series), active compounds read low 0.961 | locus YNL322C, strain KRE1, active compounds read low 0.995 | locus YNR049C, strain mso1, active compounds read low 0.982 | locus YNR052C, strain pop2, active compounds read low 1.01 | locus YOL012C, strain htz1 0.869 | locus YOL147C, strain pex11, active compounds read low 0.999 | locus YOR001W, strain rrp6, active compounds read low 0.963 | locus YOR061W, strain CKA2, active compounds read low 1.02 | locus YOR069W, strain VPS5, active compounds read low 1.01 | locus YOR070C, strain gyp1, active compounds read low 0.99 | locus YOR080W, strain dia2, active compounds read low 0.946 | locus YOR083W, strain WHI5, active compounds read low 0.978 | locus YOR106W, strain vam3, active compounds read low 0.927 | locus YOR136W, strain idh2, active compounds read low 0.994 | locus YOR144C, strain elg1, active compounds read low 0.999 | locus YOR184W, strain ser1, active compounds read low 1.01 | locus YOR231W, strain MKK1, active compounds read low 1.03 | locus YOR265W, strain rbl2, active compounds read low 0.982 | locus YOR270C, strain vph1, active compounds read low 0.95 | locus YOR290C, strain snf2, active compounds read low 1 | locus YOR316C, strain cot1, active compounds read low 1 | locus YPL051W, strain arl3, active compounds read low 1.01 | locus YPL078C, strain atp4, active compounds read low 0.934 | locus YPL106C, strain sse1, active compounds read low 0.969 | locus YPL240C, strain hsp82, active compounds read low 0.969 | locus YPL256C, strain CLN2, active compounds read low 1.03 | locus YPR119W, strain clb2, active compounds read low 0.997 | locus YPR141C, strain kar3, active compounds read low 0.99 | locus YPR163C, strain tif3, active compounds read low 0.996 | locus YPR167C, strain met16, active compounds read low 1 | strain wtn01, active compounds read low 0.997
